Experiment [1] in a line: Nuclear factor erythroid 2-related factor 2/antioxidant responsive element (Nrf2/ARE) small molecule agonists: qHTS cell viability counter screen in human keratinocytes (AID 1919968; active means well fitted curve in the direction sought with a large enough effect in the repeat runs; an effect the other way counts as inactive or inconclusive; further: nearly all actives have a fitted effect of over 55% in size; further: potency means the concentration at half of the fitted maximal effect). In short, it runs like this:
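KeratinoSens cells (HaCaT keratinocytes stably carrying an ARE-luciferase reporter) were seeded at 1,500 cells/well and rested 5 h at 37 C/5% CO2. They were then exposed to compounds in DMSO for 23 h. Viability was read by CellTiter-Fluor fluorescence after 1 h.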
(In general: qHTS replaces the single test concentration by a dilution series.)

For experiment [2], the target named is Gonadotropin-releasing hormone receptor (Homo sapiens) (UniProt P30968). The experiment in a line: Human gonadotropin-releasing hormone receptor (GnRHR) small molecule agonists, calcium flux assay in GnRHR-HEK293 cells (AID 1920063). Further: nearly all actives have a fitted effect of over 35% in size. In a few lines: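 HEK293 cells stably expressing human GnRHR were plated 18 h at 37 °C, loaded with calcium dye 1 h at 37 °C, then given compound in agonist mode; fluorescence (Ex/Em 480/540) read kinetically for 3 min at 1 s intervals.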
Sequence of Gonadotropin-releasing hormone receptor (Homo sapiens) (P30968 whole entry, looked up): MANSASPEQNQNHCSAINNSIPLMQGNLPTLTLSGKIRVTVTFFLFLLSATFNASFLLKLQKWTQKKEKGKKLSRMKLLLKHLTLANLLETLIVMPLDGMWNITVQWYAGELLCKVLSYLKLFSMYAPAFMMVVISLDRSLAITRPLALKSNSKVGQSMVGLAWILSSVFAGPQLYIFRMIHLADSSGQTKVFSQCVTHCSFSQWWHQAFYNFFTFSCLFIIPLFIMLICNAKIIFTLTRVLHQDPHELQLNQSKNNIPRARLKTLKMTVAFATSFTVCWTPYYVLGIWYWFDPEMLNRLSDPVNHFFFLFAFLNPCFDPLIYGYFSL
(In general: Calcium flux is commonly read through the fluorescence of an indicator in the cells.)

In experiment [3] the target is KiSS-1 receptor (Homo sapiens) (UniProt Q969F8). The experiment in a line: Human kisspeptin (KISS1R) small molecule agonists, calcium flux assay in KISS1R-HEK293 cells (AID 1920064; active means well fitted curve in the direction sought with a large enough effect in the repeat runs; an effect the other way counts as inactive or inconclusive). In a few lines: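 HEK293 cells stably expressing human KISS1R were plated 18 h at 37 °C, loaded with calcium dye for 1 h at 37 °C, then given compound by pin tool. Fluorescence (Ex/Em 480/540) was read kinetically for 3 min.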
Sequence of KiSS-1 receptor (Homo sapiens) (Q969F8 whole entry, looked up): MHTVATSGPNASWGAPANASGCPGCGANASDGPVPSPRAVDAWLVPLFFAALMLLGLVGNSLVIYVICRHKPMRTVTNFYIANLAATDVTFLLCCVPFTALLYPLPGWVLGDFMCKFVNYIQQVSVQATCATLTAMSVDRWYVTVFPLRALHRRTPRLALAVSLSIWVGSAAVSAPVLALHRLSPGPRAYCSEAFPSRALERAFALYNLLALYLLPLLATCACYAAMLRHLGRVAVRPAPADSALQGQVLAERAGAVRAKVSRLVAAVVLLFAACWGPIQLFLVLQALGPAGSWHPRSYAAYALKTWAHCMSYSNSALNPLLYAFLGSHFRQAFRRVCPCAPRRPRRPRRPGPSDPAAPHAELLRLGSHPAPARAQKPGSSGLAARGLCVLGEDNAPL

Experiment [4] in a line: G protein-coupled receptor (GPCR) small molecule agonists, calcium flux assay: HEK293 wild type cell line counter screen (AID 1920065). In short, it runs like this: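 Cells were plated and cultured 18 h at 37 C/5% CO2, then loaded with calcium dye for 1 h at 37 C. Compounds in DMSO were pin-transferred in agonist mode, and fluorescence (Ex/Em 480/540) was read kinetically for 3 min at 1 s intervals.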

The nature of experiment [5]: p53 small molecule agonists, cell-based qHTS assay with human liver microsomes (AID 1963577).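 Further: p53 response element beta-lactamase reporter cells with liver microsomes plus NADPH.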 In short, it runs like this: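 Steps: plate p53RE-bla cells, incubate 5 h at 37 C; add compound in DMSO; add microsomes (0.5 mg/mL final) and NADPH (0.5 mg/mL final); incubate 16 h at 37 C; add LiveBLAzer, 2 h RT; read fluorescence.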
A short description of experiment [6]: p53 small molecule agonists, cell-based qHTS assay with human liver microsomes: qHTS cell viability counter screen (AID 1963579). Further: nearly all actives have a fitted effect of over 45% in size. In short, it runs like this:
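After the 460/530 nm beta-lactamase read, CellTiter-Glo was added to the same wells and luminescence measured after 30 min at room temperature, giving viability of p53RE-bla cells treated 16 h with compounds plus microsomes and NADPH.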

The nature of experiment [7]: p53 small molecule agonists, cell-based qHTS assay with rat liver microsomes: qHTS cell viability counter screen (AID 1963580). Further: nearly all actives have a fitted effect of over 45% in size. In a few lines: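 In HCT-116 cells carrying a p53 response element-bla reporter, compounds were metabolically activated in situ by rat liver microsomes with NADPH over 16 h. Cell ATP content then served as the cytotoxicity measure.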
Experiment [8] is described as follows: p53 small molecule agonists, cell-based qHTS assay: qHTS cell viability counter screen (AID 1963581). Further: nearly all actives have a fitted effect of over 45% in size. In a few lines:
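p53RE-bla HCT-116 cells were exposed to compounds for 16 h at 37 C; after the beta-lactamase FRET read in the same wells, CellTiter-Glo was added and luminescence (intracellular ATP) read after 30 min at room temperature.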

Experiment [9] in a line: p53 small molecule agonists, cell-based qHTS assay (AID 1963582; active means well fitted activation curve with a large enough effect in the signal ratio in the repeat runs, not every such curve was filed as active; the % refers to the signal ratio). In a few lines: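 p53RE-bla beta-lactamase reporter cells rested 5 h at 37 C/5% CO2, then received compounds in DMSO by pin transfer and were incubated 16 h at 37 C. LiveBLAzer B/G FRET substrate was loaded for 2 h at room temperature before fluorescence reading.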
In experiment [10] the target is 5-hydroxytryptamine receptor 2A (Homo sapiens) (UniProt P28223). The experiment in a line: 5-hydroxytryptamine receptor 2A (HTR2A) small molecule antagonists, cell-based qHTS assay (AID 1963586). Further: nearly all actives have a fitted effect of over 45% in size. Further: potency means the concentration at half of the fitted maximal effect. In a few lines: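 Antagonist-mode intracellular calcium assay: DOI (4 nM) added after 5 min compound pre-incubation at room temperature to dye-loaded HTR2A-CHO cells. Fluorescence followed for 3 min, sampled every second.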
Sequence of 5-hydroxytryptamine receptor 2A (Homo sapiens) (P28223 whole entry, looked up): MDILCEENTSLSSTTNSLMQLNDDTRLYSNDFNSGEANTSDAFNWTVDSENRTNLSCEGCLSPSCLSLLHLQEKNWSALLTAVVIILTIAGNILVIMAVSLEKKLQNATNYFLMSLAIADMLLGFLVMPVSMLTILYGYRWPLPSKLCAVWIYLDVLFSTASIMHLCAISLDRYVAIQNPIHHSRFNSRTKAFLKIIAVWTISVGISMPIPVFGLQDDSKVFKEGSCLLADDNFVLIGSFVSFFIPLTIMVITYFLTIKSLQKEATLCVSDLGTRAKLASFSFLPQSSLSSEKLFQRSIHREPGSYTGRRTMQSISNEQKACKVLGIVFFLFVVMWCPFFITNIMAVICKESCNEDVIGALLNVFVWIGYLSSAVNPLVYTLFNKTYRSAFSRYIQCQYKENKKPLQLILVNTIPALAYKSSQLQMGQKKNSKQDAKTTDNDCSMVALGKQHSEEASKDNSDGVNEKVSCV

Experiment [11] shares this target. The experiment in a line: 5-hydroxytryptamine receptor 2A (HTR2A) small molecule agonists, cell-based qHTS assay (AID 1963587). Further: nearly all actives have a fitted effect of over 30% in size. In a few lines:
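HTR2A-CHO cells, plated 18 h at 37 C/5% CO2, dye-loaded 1 h at 37 C; compounds in DMSO added by pin tool (agonist mode). Intracellular calcium flux read as kinetic fluorescence on FDSS over 2 min at 1 s intervals.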

For experiment [12], the target named is Muscarinic acetylcholine receptor M1 (Homo sapiens) (UniProt P11229). The experiment in a line: Cholinergic receptor muscarinic 1 (CHRM1) small molecule antagonists, cell-based qHTS assay (AID 1963588). Further: nearly all actives have a fitted effect of over 40% in size. Further: potency means the concentration at half of the fitted maximal effect. In short, it runs like this: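 CHRM1-CHO calcium-flux assay, antagonist mode. Cells were seeded 18 h, dye-loaded 1 h at 37 C and given compound for 5 min at RT, then acetylcholine was added at 50nM. FDSS fluorescence was read 3 min; 15 concentrations, three runs.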
Sequence of Muscarinic acetylcholine receptor M1 (Homo sapiens) (P11229 whole entry, looked up): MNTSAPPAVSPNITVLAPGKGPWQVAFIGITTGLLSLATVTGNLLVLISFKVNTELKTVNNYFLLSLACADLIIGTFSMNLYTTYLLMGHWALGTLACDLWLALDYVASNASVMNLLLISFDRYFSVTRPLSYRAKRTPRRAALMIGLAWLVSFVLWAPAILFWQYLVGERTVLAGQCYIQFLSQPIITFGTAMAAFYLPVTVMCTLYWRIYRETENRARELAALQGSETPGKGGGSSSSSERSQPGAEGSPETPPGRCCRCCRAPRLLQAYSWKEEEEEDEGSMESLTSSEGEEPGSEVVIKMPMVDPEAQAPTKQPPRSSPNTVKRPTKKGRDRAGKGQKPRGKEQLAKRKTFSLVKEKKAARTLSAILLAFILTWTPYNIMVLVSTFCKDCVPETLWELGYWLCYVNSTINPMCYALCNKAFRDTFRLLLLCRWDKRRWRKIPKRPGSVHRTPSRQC

Experiment [13] can be described thus: cAMP Responsive Elements (CRE) small molecule agonists, cell-based qHTS assay (AID 1963590). In short, it runs like this: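 CRE-bla HEK 293T cells in DMEM with 10% dialyzed FBS, NEAA, pyruvate and 25 mM HEPES were plated 18 h at 37 C/5% CO2, then exposed to compounds in DMSO for 3 h before LiveBLAzer B/G FRET substrate addition.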
Experiment [14] addresses Beta-2 adrenergic receptor (Homo sapiens) (UniProt P07550). The experiment in a line: Adrenergic beta2 receptor (ADRB2) small molecule antagonists, cell-based qHTS assay (AID 1963592). Further: series mostly up to about 92 µM; nearly all actives have a fitted effect of over 50% in size. In a few lines: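 Cells (CHO, stable ADRB2 overexpression) incubated 18-20hr at 37C; compounds added from DMSO; agonist mix (1nM isoproterenol, 100uM IBMX, 25uM Ro-20-1724) added; 0.5hr RT; d2-cAMP and anti-cAMP-cryptate added; 1hr RT; 665/615 nm read.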

The target of experiment [15] is D(2) dopamine receptor (Homo sapiens) (UniProt P14416). The experiment in a line: Dopamine D2 receptor (DRD2) small molecule agonists, cell-based qHTS assay (AID 1963594). Further: nearly all actives have a fitted effect of over 35% in size. In short, it runs like this: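 HEK293 cells stably expressing DRD2 were cultured 24 h at 37 C, then given Ro20-1724 (0.1 mM final) and compounds for 10 min at room temperature. NKH477 (200nM) was then added for 30 min. cAMP was read by HTRF.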
Sequence of D(2) dopamine receptor (Homo sapiens) (P14416 whole entry, looked up): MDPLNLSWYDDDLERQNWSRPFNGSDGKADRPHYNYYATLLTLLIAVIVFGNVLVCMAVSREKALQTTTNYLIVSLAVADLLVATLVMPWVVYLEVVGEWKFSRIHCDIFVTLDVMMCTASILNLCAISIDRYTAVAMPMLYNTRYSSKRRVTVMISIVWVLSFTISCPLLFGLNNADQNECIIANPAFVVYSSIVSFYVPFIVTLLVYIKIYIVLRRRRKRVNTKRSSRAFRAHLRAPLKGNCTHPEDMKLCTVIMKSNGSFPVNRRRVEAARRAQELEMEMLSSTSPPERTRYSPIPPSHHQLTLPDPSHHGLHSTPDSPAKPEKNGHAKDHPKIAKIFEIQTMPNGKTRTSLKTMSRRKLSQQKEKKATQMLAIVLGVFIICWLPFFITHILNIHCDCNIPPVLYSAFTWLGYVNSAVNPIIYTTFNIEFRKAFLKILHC

Experiment [16] has the same target. The experiment in a line: Dopamine D2 receptor (DRD2) small molecule antagonists, cell-based qHTS assay (AID 1963595; active means well fitted inhibition curve with a large enough effect in the signal ratio in the repeat runs, with a control signal flat; the % refers to the signal ratio). In short, it runs like this: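 In this cell-based antagonist screen, compounds act for 10 min at room temperature before a 30 min challenge with 12 nM quinpirole and 200 nM NKH477. cAMP is quantified by HTRF competition in DRD2-HEK293 cells containing 0.1 mM Ro20-1724.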

In experiment [17] the target is Muscarinic acetylcholine receptor M1 (Homo sapiens) (UniProt P11229). The experiment in a line: Cholinergic receptor muscarinic 1 (CHRM1) small molecule agonists, cell-based qHTS assay (AID 1963589). Further: nearly all actives have a fitted effect of over 35% in size. In short, it runs like this: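 CHO cells stably expressing human CHRM1, seeded 18 h at 37 C/5% CO2, dye-loaded 1 h at 37 C, then given compound in agonist mode; intracellular calcium fluorescence read kinetically at 1 s intervals. Fifteen concentrations, three independent runs.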

Experiment [18] addresses Beta-2 adrenergic receptor (Homo sapiens) (UniProt P07550). The experiment in a line: Adrenergic beta2 receptor (ADRB2) small molecule agonists, cell-based qHTS assay (AID 1963593).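 Further: CHO cells stably overexpressing human ADRB2.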 In a few lines:
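CHO cells stably over-expressing ADRB2 were plated overnight at 37C, then dosed with compounds plus a stimulation mix containing 100uM IBMX and 25uM Ro-20-1724 for 0.5hr at room temperature. cAMP was measured by HTRF competition, 1hr.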

Experiment [19] is described as follows: p53 small molecule agonists, cell-based qHTS assay with rat liver microsomes (AID 1963578). In a few lines:
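Metabolic activation is supplied by rat liver microsomes with NADPH (each 0.5 mg/mL final). p53RE-bla cells incubate with compound 16 h at 37 C; reporter activity is measured by LiveBLAzer fluorescence.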

The nature of experiment [20]: cAMP Responsive Elements (CRE) small molecule antagonists, cell-based qHTS assay (AID 1963591; active means well fitted inhibition curve with a large enough effect in the signal ratio in the repeat runs, not every such curve was filed as active; the % refers to the signal ratio). In short, it runs like this:
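CRE-bla HEK293T cells were plated 18 h at 37 °C/5% CO2, pinned with compound in DMSO, then stimulated with NKH477 at 0.25 uM final for 3 h. LiveBLAzer B/G FRET substrate was added and plates incubated 2 h at room temperature.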

This passage reports Potency results from PubChem BioAssay (Tox21).

Values without a mark were called inactive. Inconclusive results are not listed. Activity calls are given as the source filed them. Unless noted, the call rests on the fitted dose curve.

Sequence of Beta-2 adrenergic receptor (Homo sapiens) (P07550 whole entry, looked up): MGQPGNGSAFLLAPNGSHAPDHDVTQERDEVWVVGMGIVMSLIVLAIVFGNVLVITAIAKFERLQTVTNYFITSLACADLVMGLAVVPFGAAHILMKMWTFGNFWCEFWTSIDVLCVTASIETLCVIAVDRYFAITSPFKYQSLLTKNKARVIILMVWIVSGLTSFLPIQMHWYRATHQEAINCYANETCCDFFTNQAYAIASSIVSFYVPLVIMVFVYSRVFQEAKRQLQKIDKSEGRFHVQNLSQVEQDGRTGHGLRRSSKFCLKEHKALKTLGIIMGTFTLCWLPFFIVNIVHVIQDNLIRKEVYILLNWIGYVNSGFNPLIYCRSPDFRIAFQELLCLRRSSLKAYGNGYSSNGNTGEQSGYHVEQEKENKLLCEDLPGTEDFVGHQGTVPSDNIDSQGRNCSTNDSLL

In the case of `Cc1cccc(OCCOc2cccc(C)c2)c1`, the Potency entry in experiment [1], in experiment [2], in experiment [3], in experiment [4], in experiment [5] and in experiment [6] was “inactive” each time. The Potency result in [7], in experiment [8], in experiment [9], in [10], in [11] and in experiment [12] was “inactive” in each case. For the same compound, the Potency result in [13], in [14], in experiment [15] and in experiment [16] was “inactive” throughout.

As for `CCNc1nc(NC(C)CC)nc(OC)n1` (stereo not given), the Potency result in experiment [1], in experiment [2], in experiment [3], in experiment [4], in experiment [5] and in [7] was “inactive” each time. In addition, the Potency entry in experiment [8], in [9], in experiment [10], in experiment [11], in experiment [12] and in [17] was “inactive” each time. Moreover, the Potency result in experiment [13], in experiment [14], in [18], in experiment [15] and in experiment [16] was “inactive” in each case.

Consider `[Cl][Au]([Cl])[Cl]`, for which, in experiment [1], the Potency was 3.06 µM (active). In addition, the Potency entry in [2], in [3], in experiment [4], in experiment [5], in experiment [19] and in [10] was “inactive” each time. Moreover, the Potency entry in [11], in [12], in experiment [17], in experiment [14], in experiment [18] and in experiment [15] was “inactive” throughout. Moreover, the Potency result in experiment [16] was “inactive”.

Regarding `O=C=NC1CCC(CC2CCC(N=C=O)CC2)CC1` (stereo not given), the values for the Potency in experiment [1], in experiment [10] and in [12] were 12.2 µM (active), 2.98 µM (active) and 4.21 µM (active), respectively. Also, the Potency entry in [2], in experiment [3], in [4], in experiment [5], in experiment [6] and in [7] was “inactive” each time. Further, the Potency entry in [8], in experiment [9], in experiment [17], in experiment [20] and in experiment [14] was “inactive” in each case.

As for `O=P(c1ccccc1)(c1ccccc1)c1ccccc1`, the Potency entry in experiment [1], in [2], in experiment [3], in experiment [4], in experiment [19] and in experiment [6] was “inactive” each time. The Potency entry in experiment [7], in [8], in [9], in experiment [10], in [11] and in experiment [12] was “inactive” each time. Besides, the Potency entry in experiment [13], in [20], in [14], in experiment [15] and in [16] was “inactive” throughout.

For `CCCCCOC(=O)CCCCC`, the Potency entry in [1], in [2], in experiment [3], in experiment [4], in experiment [19] and in [6] was “inactive” each time. The Potency result in [7], in experiment [8], in experiment [9], in experiment [10], in experiment [11] and in experiment [12] was “inactive” each time. Besides, the Potency result in [13], in experiment [20], in experiment [14], in [18], in [15] and in experiment [16] was “inactive” in each case.

In the case of `CC1(CO)CN(c2ccccc2)NC1=O` (stereo not given), the Potency entry in [1], in experiment [2], in experiment [3], in [4], in experiment [19] and in [6] was “inactive” each time. Also, the Potency entry in experiment [7], in experiment [8], in experiment [9], in [10], in experiment [11] and in experiment [12] was “inactive” each time. The Potency entry in [17], in experiment [13], in experiment [20], in experiment [18] and in experiment [15] was “inactive” in each case.

Turning to `CCCCCCCCCCC[C@@H](C[C@@H]1OC(=O)[C@H]1CCCCCC)OC(=O)[C@H](CC(C)C)NC=O`, the Potency result in [1], in experiment [2], in experiment [3], in experiment [4], in [19] and in experiment [6] was “inactive” in each case. In addition, the Potency result in experiment [7], in [8], in [9], in [10], in experiment [11] and in [12] was “inactive” in each case. The Potency entry in experiment [13], in experiment [20], in experiment [14], in experiment [15] and in experiment [16] was “inactive” in each case.
